This passage reports z-score results from PubChem BioAssay AID1508600 (Functional Genomics Laboratory (NCATS/FGL), 2020).

Out of some 53,000 sequences screened, about 3,700 (7%) were called active.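 The calls were made as follows: active = gene knockdowns whose robust z-score for IL-1 alpha signal is at least 2 or at most -2, so actives lie on both sides; inactive = the rest.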 The entries come from a sample that favours actives as a whole.

The assay in a line: Components of the Cytosolic LPS Sensing Pathway: Gene Identification via Genome-wide siRNA Screen.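 Also: robust z of the log signal after scaling to non-targeting control siRNA wells of the plate.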 The settings on record: RAW264.7 macrophages, IL-1a HTRF, actives lie on both sides, screened at 100 nM (by protocol), cells primed 5 h with Pam3CSK4 first. A digest of the protocol: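 Mouse macrophage line RAW264.7 is transfected with siRNA (100 nM final), grown 48h, primed with TLR ligand Pam3CSK4 5 h and given intracellular LipidA 24 h. IL-1a in supernatant is read by HTRF and viability by luminescence.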
(In general: Time-resolved FRET reads energy transfer from a long-lived donor to a nearby acceptor.)
On to GCACAGACAUCUUUUGCCATT against Man2a2, for which the z-score is -1 (inactive).

As to CCAUAGUAGCUACCUUGAUTT against Fam107a, the z-score is 0.537 (inactive).

GGUGCCGCACACAAACAAUTT against Hipk2: the z-score is -2.02 (active).

As to GGAAGGACAAAGAAAGCCUTT against Fbxw4, the z-score was -0.286 (inactive).

Take GGAUUACAAGACCAUAGAUTT against Clec2g: the z-score is -0.75 (inactive).

Consider GCAGUUACAGGAAAUCGAGTT against Cdr2, for which the z-score was -0.746 (inactive).

For GGUUAUAGACAAGAUCGAUTT against Comp, the z-score is 0.536 (inactive).

In the case of CCUGUGUUUCAGUUUGGUATT against Clptm1l, the z-score was 0.549 (inactive).

With GGGACCCUACAAAAUCAUUTT against Ganab, the z-score is 0.467 (inactive).

Take GAUGUACGAUCUGGUGGUGTT against Exosc6: the z-score was 2.73 (active).

In the case of CGCAUUUUCUCUCGAGCUUTT against Slc25a30, the z-score was -0.34 (inactive).

In the case of GGGCAAUUUGGAGCUUACCTT against Erbb2, the z-score was -0.952 (inactive).

For GCGAACAACCACGUUUUUCTT against Ddx18, the z-score is 0.388 (inactive).

In the case of GGACCUGUCCAUCUUCAUCTT against Scn1b, the z-score is 3.87 (active).

GCACGACUACUUCUCAAAUTT against Prpf6: the z-score was 0.376 (inactive).

With CCAUCAUGCCCUGUUUGCATT against Cdc42ep3, the z-score is 0.393 (inactive).

As to GCACUUUGUGCUAGAUGAATT against Ddx39a, the z-score was -0.688 (inactive).

Consider GGAAGAUGGGCUAUUUCAUTT against Gabra6, for which the z-score is 0.545 (inactive).

On to GGUCCUCAAUGAAAUGAGATT against Krt12, for which the z-score is 1.05 (inactive).

GCUGAUUUCAUUGCAUCCGTT against Olfr483: the z-score was 2.12 (active).

For the sequence GGCAAAAUUAGCAUCAAAGTT against Slc22a3, the z-score was 0.577 (inactive).

Turning to GGUGGAGAAAUCUGCUAAUTT against Lta4h, the z-score was 1.99 (inactive).

GGCACAUAGCCAUACCAGATT against Fbxw17: the z-score was 0.0511 (inactive).

As for CGAAGGGAUUGAUUUGACUTT against Kars, the z-score is -0.324 (inactive).

Take CCAAGCCUUAAUAAGUCAATT against Ccp110: the z-score was -2.52 (active).

Consider GGAGCCCUGUGUCUUGAGUTT against Ccl19, for which the z-score is -0.39 (inactive).

As to GCACUUCUACCGGAAAGUUTT against Mad2l1bp, the z-score is -0.761 (inactive).

As for GGUUCAAAGUUCUAGCUAATT against Adss, the z-score is -0.25 (inactive).

For the sequence GGUUCUUUGGCUCUGUAUGTT against Atp5c1, the z-score is -0.64 (inactive).

Consider GGACAGCAAGAUGAAGAUGTT against Il17ra, for which the z-score is -1.32 (inactive).

For GGCCCAGGAUAUUUUAGUUTT against Atg9b, the z-score was -0.553 (inactive).

For GCCUAUGAUAAGUCUGUGUTT against Ifitm10, the z-score was -2.25 (active).

With GGUUCGAGUUUCAUACUAUTT against Padi4, the z-score is 2.56 (active).

On to GCCUGUGCAAAAAGUAGGGTT against Grasp, for which the z-score is -0.0182 (inactive).

Turning to CGCAAUGCUGGAUUAUUUATT against Ceacam2, the z-score was 0.628 (inactive).

CCUAGAAAUGAUUGUUGUUTT against Ncapg2: the z-score is 1.98 (inactive).

As for GGGCAUGAUUUUCACUUCCTT against Gpr150, the z-score was 0.79 (inactive).

With GGAGACAACAACAAGACAUTT against Tbk1, the z-score is 3.12 (active).

For the sequence GGACUUUCUGAUGGACUUGTT against Sapcd1, the z-score is 1.59 (inactive).

Regarding GGCCAAGAGAAUCUAAAGATT against Strn4, the z-score was -0.338 (inactive).

On to GCUUUUAGAAUAAAGCUGATT against Fgl2, for which the z-score was 0.75 (inactive).

GGAUACCUGAAAAUUGAUATT against Npr1: the z-score is -0.667 (inactive).

CCAAUUGGGCCACACGUAATT against Tial1: the z-score was 1.15 (inactive).

GGAAGGCAUUGAAGCUGAATT against Armt1: the z-score is 0.447 (inactive).

As for GGCAAGGAUAUAAAUUCACTT against Mak, the z-score was 2.47 (active).

Turning to GGACCAUUCUGAAGAGCAGTT against Il5ra, the z-score is 0.867 (inactive).

With CCAGGUGUAACAAAAAAGATT against Dtl, the z-score is 1.09 (inactive).

Consider GGCCAGGUAACUCUUACAATT against Trpv1, for which the z-score is 1.12 (inactive).

For the sequence GGUUAACCUGAGAAAAAUGTT against Mkrn1, the z-score is 0.734 (inactive).

With GGCUAUGAGGACUCCUAUGTT against Plekha7, the z-score is -2.53 (active).

GCUAUGAAAGAGGGAAGCUTT against Cyp2c54: the z-score is 0.164 (inactive).

In the case of GGAAAAACUCCCUCGGUACTT against Rps11, the z-score was 0.683 (inactive).

Take GGCAGAGACCACUAAUACCTT against Tmem131l: the z-score was -0.881 (inactive).

For the sequence “GGAGGUAACGCAUGUUACATT against 4930483J18Rik”, the z-score was 0.393 (inactive).

Take CCGCUAUAUCACGGAGCAGTT against En1: the z-score is 2.45 (active).

For the sequence GGAUUCUCCAGACACCUUGTT against Styxl1, the z-score was -0.704 (inactive).

On to GGUUUGUGGUGAACUUUCATT against Lgals9, for which the z-score is 0.707 (inactive).

Regarding GCCACUACAUAAAAUAGUCTT against Ube2z, the z-score is 0.0966 (inactive).

Turning to GGCCGGUGCCUUUUAUUCUTT against Spib, the z-score was 3.26 (active).

Regarding GGAUGCGCUGAUAUCAGUATT against Olfr370, the z-score was 1.3 (inactive).

Take GGGAUGAAGUCCUGGAUAATT against Atp6v1g1: the z-score was -0.953 (inactive).

Consider GGAUGAGAGAAAGUUACCCTT against Tspo2, for which the z-score is -2.78 (active).

Regarding GGAGGUAUACAGUAAGGAGTT against Fbxo32, the z-score is 0.542 (inactive).

In the case of GGAGAAAGCUCGAAAAUGGTT against Prpf8, the z-score is -1.61 (inactive).

As for GGUAUUACAAGGUCAUAUCTT against Nol12, the z-score was -0.357 (inactive).

As to GGUGGUGGAAUGCUAAAAATT against Gys1, the z-score was 2.29 (active).

In the case of “CUUAGACCCAAUUCAAUUCTT against Zfp667”, the z-score was -0.0845 (inactive).

On to GGUUGAUCGUGUCAUGUAGTT against Poc1b, for which the z-score is 0.0595 (inactive).

Regarding GGACUGAUAUCAUUUCUGATT against Flacc1, the z-score is -1 (inactive).
